# This is a sample that favours compounds with a hit; in the whole collection about 2.8% have one here.
# ERa SRC1 inh: ERα–SRC-1 coactivator interaction inhibitors, primary screen, biochemical, TR-FRET, ERα LBD, estradiol-bound | Estrogen receptor (Homo sapiens), P03372 | TR-FRET ER-alpha LBD / SRC-1 peptide | inhibition, % at 25.6 µM | 86,000 tested, 1.7% active | AID 629, 2007; in the data active means inhibition above about 50%
# ERb coact inh: inhibitors of ERβ-SRC1 coactivator interaction, primary screen, biochemical, TR-FRET, ERβ LBD, SRC-1 peptide. AID 633, 2007. Estrogen receptor beta (Homo sapiens), Q92731. inhibition, % at 25.6 µM. 86,000 tested, 1.3% active. TR-FRET ER-beta LBD / SRC1-Cy5 peptide binding; receptor agonist-loaded with 1 µM estradiol;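 active means compounds whose percent inhibition of the receptor-coactivator binding signal exceeds about 50% in the single-dose screen, limit read from the data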
# MRP reversal: reversal of MRP1-mediated doxorubicin resistance, primary screen, H69AR cells, doxorubicin co-treatment; H69AR cells + 2 uM doxorubicin, CellTiter-Glo, 72 h; differential viability (reversal), % at 10 µM; 85,000 tested, 0.04% active;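 active means viability drop by adding the cancer drug above about 55%, with treated viability meeting a 40% cutoff, limit read from the data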;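 further: larger differential means the compound sensitizes cells more to doxorubicin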
# ERa coact pot: enhancers of ERα–SRC-1 coactivator binding, primary screen, biochemical, TR-FRET, ERα LBD, low estradiol; Estrogen receptor (Homo sapiens), P03372; TR-FRET ERalpha-LBD/SRC-Cy5 coactivator binding, 2 h; 100 = basal binding, no effect; coactivator binding (% of control), % at 25.6 µM; 86,000 tested, 1.3% active; in the data active means activity above about 200%;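 further: binding measured in presence of low estradiol as agonist stimulus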
# Smad3 FoxH1 inh: Smad3/FoxH1 peptide binding inhibitors, primary screen, biochemical, TR-FRET. Mothers against decapentaplegic homolog 3 (Homo sapiens), P84022. TR-FRET Smad3/Dy647-FoxH1 peptide binding, europium anti-His. inhibition, % at 25 µM. 88,000 tested, 0.29% active. AID 630, 2007;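 active means compounds that reduce the energy-transfer binding signal between the protein and its labelled peptide by more than half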
# Target sequence (P84022 whole entry, looked up): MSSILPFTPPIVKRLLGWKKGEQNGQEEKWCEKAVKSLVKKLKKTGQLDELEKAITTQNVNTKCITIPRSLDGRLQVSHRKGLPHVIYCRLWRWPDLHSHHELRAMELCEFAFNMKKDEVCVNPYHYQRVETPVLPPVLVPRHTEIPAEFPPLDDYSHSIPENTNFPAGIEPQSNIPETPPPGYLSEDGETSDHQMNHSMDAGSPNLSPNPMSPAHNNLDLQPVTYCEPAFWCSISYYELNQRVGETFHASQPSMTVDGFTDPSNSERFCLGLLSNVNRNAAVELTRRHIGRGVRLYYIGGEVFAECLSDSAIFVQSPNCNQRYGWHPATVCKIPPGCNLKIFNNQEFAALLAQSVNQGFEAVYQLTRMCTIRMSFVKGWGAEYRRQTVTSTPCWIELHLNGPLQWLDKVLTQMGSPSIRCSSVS
# MRP-1 activ: H69AR viability gain despite doxorubicin, primary screen, MRP-1 activator project, H69AR cells, CellTiter-Glo; viability rescue; viability increase, % at 10 µM; 140,000 tested, 0.61% active;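 active means viability gain under doxorubicin at or above a set limit, the compound median plus 3 SD, cut at about 4.7% in these data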;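 further: MRP-1 overexpressing cells given doxorubicin 25 µM after compound pretreatment; 18-22 h compound pretreatment then 72 h with doxorubicin before readout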
# A number is an active result; . = inactive; / = not tested or not shown; [ ] = remark or other dose.
SMILES,ERa SRC1 inh,ERb coact inh,MRP reversal,ERa coact pot,Smad3 FoxH1 inh,MRP-1 activ
O=S(=O)(CCN(CCS(=O)(=O)C(F)(F)F)CC1CCCO1)C(F)(F)F (stereo not given),.,.,.,.,.,.
O=C(CCC(=O)Nc1nnc(C2CCCCC2)s1)NCc1cccs1,.,.,.,.,.,.
Cc1ccc(C(=O)Nc2nnc(C)s2)o1,/,/,/,/,/,9.0
O[C@@H]1[C@@H](OCc2ccccc2)OC[C@H](O)[C@H]1O,/,/,/,/,.,/
COc1ccc(C(=O)OCC(=O)NCc2ccco2)cc1OC,68.1[fluorescence artefact?],.,.,.,.,.
Cc1ccc2c(c1)c(=O)c1c3n2CCN(C(=O)CCl)C3CC1 (stereo not given),83[fluorescence artefact?],72,.,.,.,.
COc1ccc(CNC(=O)c2cc3c(=O)n4ccccc4nc3n(Cc3cccnc3)c2=N)cc1,78[fluorescence artefact?],.,.,.,.,.
O=C(O)[C@H]([C@H]1NCCS1)N1C(=O)c2ccccc2C1=O,/,/,/,/,.,/
COc1ccc(Cc2nc3ccc(S(=O)(=O)N4CCOCC4)cc3[nH]2)cc1OC,.,.,.,.,.,.
C[C@@](O)(CNS(=O)(=O)c1ccccc1)c1ccccc1,/,/,/,/,.,/
CCOC(=O)/C=C1\SCC(=O)N1CC(=O)Nc1ccc(OC)c(OC)c1,/,/,/,/,/,.
N#CC(C(=O)Nc1ccccc1)=C1CCCCC1,.,74,.,.,.,.
O=C(CC(O)(c1ccccc1)C(F)(F)F)c1cccs1 (stereo not given),.,.,.,.,.,.
O=C(CCCCn1c(=O)[nH]c2ccccc2c1=O)N1CCN(c2cccc(C(F)(F)F)c2)CC1,.,.,.,.,.,.
N=C1C(c2ccc(Br)cc2)=C(O)C2CCc3ccccc3N12 (stereo not given),.,.,.,.,.,.
Oc1cc(O)c2c(c1)O[C@H](c1ccc(O)c(O)c1)[C@@H](O)[C@@H]2c1c(O)cc(O)c2c1O[C@@H](c1ccc(O)c(O)c1)[C@H](O)C2,/,/,/,/,.,/
CC(C)Cn1c(-c2cccs2)nc2ccccc21,.,57,.,.,.,.
COc1ccc(S(=O)(=O)NCCc2csc(-c3cccnc3)n2)cc1,.,.,.,.,.,.
Cc1nc(N2CCOCC2)c(C#N)c2c1COC(C)(C)C2,.,.,.,.,.,.
COc1ccc(CN2C(=O)C(O)(CC(=O)c3ccc4c(c3)OCO4)c3ccccc32)cc1OC (stereo not given),.,.,.,.,75,.
O=C(c1ccc2nc(-c3ccco3)c(-c3ccco3)nc2c1)N1CCN(c2ccccc2)CC1,.,.,.,.,.,.
O=c1[nH]cc(CS(=O)(=O)Cc2c[nH]c(=O)[nH]c2=O)c(=O)[nH]1,/,/,/,/,.,/
CCOC(=O)c1sc(-c2ccc(F)cc2)cc1NC(=O)Nc1ccccc1OC,/,/,/,/,/,9.0
c1cc(CSSCc2ccncc2)ccn1,/,/,/,/,.,/
Cc1ccc(-n2c(C)cc(-c3csc(N)n3)c2C)cc1,/,/,/,/,/,.
SMILES,ERa SRC1 inh,ERb coact inh,MRP reversal,ERa coact pot,Smad3 FoxH1 inh,MRP-1 activ
Nc1nc(N)c2nn(-c3ccc(C(=O)O)cc3)nc2n1,/,/,/,/,.,/
C/C(=N\OC(=O)c1cccc(C)c1)c1sc(-c2ccccc2)nc1C,/,/,/,/,/,4.7
CCC(Sc1nc2ccccc2c2nc3ccccc3n12)C(=O)NCc1ccco1 (stereo not given),77.0[fluorescence artefact?],61.3[fluorescence artefact?],.,247.1[fluorescence artefact?],.,.
O=C(Oc1ccc2c(c1)OCO2)c1cc2c(s1)CCC2,93[fluorescence artefact?],83,.,.,.,.
C=C(Cl)COc1ccc2c(CC)cc(=O)oc2c1,.,.,.,.,.,.
O=C(NCCCO)Nc1ccc2nc(-c3ccco3)c(-c3ccco3)nc2c1,97[fluorescence artefact?],99[fluorescence artefact?],.,.,.,.
C[C@H](CCC(=O)O)[C@H]1CC[C@H]2[C@@H]3[C@@H](O)C[C@H]4C[C@@H](O)CC[C@]4(C)[C@H]3C[C@@H](O)[C@]12C,/,/,/,/,.,/
O=C(CSc1nnc(-c2ccncc2)n1-c1ccc(F)cc1)NC(=O)NCc1ccco1,68[fluorescence artefact?],55[fluorescence artefact?],.,.,.,.
COc1nc2ccc(C)cc2cc1-c1noc(-c2cccnc2)n1,.,.,.,241[fluorescence artefact?],.,.
Cc1ccc(C2SCC(=O)N2Cc2cn3ccsc3n2)o1 (stereo not given),.,.,.,.,64[fluorescence artefact?],.
COC(=O)c1ccc(CSc2nnc(NC(=O)c3cc4c(s3)CCCC4)s2)cc1,.,.,.,235,.,.
O=C(NCc1cccnc1)c1cn(CCc2ccccc2)nn1,.,.,.,.,.,.
CCOc1ccc(-c2cc(CCCC(=O)NCc3ccc(C)cc3)no2)cc1,/,/,/,/,/,.
CCOC(=O)c1cc(C#N)c(N)nc1C,.,.,.,.,.,.
c1csc(Cn2c(-c3cccs3)nc3ccccc32)c1,.,.,.,.,.,.
Nc1ncnc2c1nc(-c1ccccc1)n2[C@H]1O[C@@H](CO)[C@H](O)[C@H]1O,/,/,/,/,.,/
COc1cc(C(=O)Nc2cccc(-c3nc4cc(C)ccc4o3)c2C)cc(OC)c1OC,.,.,.,.,.,.
OCCCNC(=S)Nc1ccc2nc(-c3ccccn3)c(-c3ccccn3)nc2c1,/,/,/,/,/,.
Cn1c(N)nc2c(nc(OCc3ccccc3)n2[C@H]2O[C@H](CO)[C@@H](O)[C@@H]2O)c1=O,/,/,/,/,74,/
O=C(CCC(=O)c1cccs1)Nc1nnc(C2CC2)s1,52,.,.,.,.,.
COc1cccc(Cn2nnc(C(=O)Nc3ccc(C)cc3)c2N)c1,.,.,.,246[fluorescence artefact?],.,.
O=C(CSc1nnc(COc2ccccc2)n1Cc1ccco1)NCc1ccco1,.,.,.,.,.,.
CCn1c(SCC(=O)O)nc2sc3c(c2c1=O)CCC3,91[fluorescence artefact?],91[fluorescence artefact?],.,.,.,.
O=C(CSc1nc2ccccc2n1CC(=O)NCc1ccccc1)NCc1ccco1,.,.,.,.,.,.
COc1ccc(-c2cc3nc4c(c(=O)n3[nH]2)CCC4)cc1,52.0[fluorescence artefact?],.,.,.,.,.
Cc1ccc2[nH]c(=O)c(C3C(C#N)=C(N)Oc4c3ccc3cccnc43)cc2c1 (stereo not given),79,61,.,.,.,.
CCCOC(=O)c1ccc(NC(=O)CCOc2ccccc2)cc1,/,/,/,/,/,.
C=CCOC(=O)c1sc(N2C(=O)c3oc4ccccc4c(=O)c3C2c2ccco2)nc1C (stereo not given),54,61,.,.,.,/
Cc1cc(NC(=O)CSc2nc3sc4c(c3c(=O)n2C)CCCC4)no1,65[fluorescence artefact?],.,.,.,.,.
CCOC(=O)c1[nH]c(C)c(C(=O)c2ccc(C)cc2)c1C,57[fluorescence artefact?],.,.,.,.,.

# Assay outcomes from PubChem BioAssay.
